Source: PubChem BioAssay (National Center for Advancing Translational Sciences (NCATS))
JMJD2A Tudor inh: blocks the human JMJD2A Tudor domain | O75164 | AlphaScreen JMJD2A-Tudor / H3K4me3 peptide binding | Potency, µM (series often up to 114 µM), for inactives: top-dose activity change, negative = inhibition, most hits filed as inhibitors | 390,000 compounds, 4.4% hits; note: potency is the fitted concentration of half-maximal effect; % is set by controls: 0 for no effect and ±100 for the full control effect; nearly all actives have a fitted effect of over 50% in size
PI5P4Ka inh: blocks human PI5P4K alpha kinase activity. P48426. PI5P4Kalpha enzyme, ADP-Glo luminescence, 60 min; stronger effect = lower value. max response, %. 330,000 compounds, 1.2% hits. AID 652105; active = max response of -50% or lower; inconclusive = between -30% and -50%; inactive = -30% or higher; note: value at the top dose of about 77 µM; % is set by controls: 0 for no effect and ±100 for the full control effect
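Enzyme plus substrate dispensed, test compounds pinned in, then ATP (5 microM final) added. After 60 min at RT, ADP-Glo reagent 1 for 45 min and reagent 2 for 30 min preceded luminescence imaging.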
HP1b chromo inh: inhibitors of HP1-beta chromodomain binding to methylated histone tails; P83916; AlphaScreen HP1-beta / biotin-H3K9me3 peptide binding; Potency, µM (titrated, usually from 114 µM), inactives show top-dose activity change, negative = inhibition, usual class: inhibitors; 390,000 compounds, 0.56% hits; note: potency is the fitted concentration of half-maximal effect; nearly all actives have a fitted effect of over 70% in size
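AlphaScreen: HP1-beta (50 nM) preformed 30 min with biotin-H3(1-18)K9me3 peptide (50 nM) in PBS pH 7.4, 0.01% Tween-20. Compound added for 30 min at RT, then streptavidin donor/nickel chelate acceptor beads (10 ug/mL) for 30 min.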
BAZ2B block: BAZ2B (human) inhibition; AlphaScreen BAZ2B-H3K14Ac peptide displacement; Potency, µM (series often up to 114 µM), for the others: at the top dose activity change, negative = inhibition, most hits filed as inhibitors; 360,000 compounds, 4.4% hits; note: potency is the fitted concentration of half-maximal effect; % is set by controls: 0 for no effect and ±100 for the full control effect; nearly all actives have a fitted effect of over 60% in size
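AlphaScreen displacement of biotin-H3(5-23)K14Ac peptide (50 nM final) from BAZ2B (50 nM final) in PBS pH 7.4, 0.01% Tween-20; complex preformed 30 min RT, then compounds (top 110 uM) 30 min RT, beads 20 min dark.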
G9a inh: blocks human histone lysine methyltransferase G9a; Q96KQ7; G9a H3K9 monomethylation, AlphaScreen, 2 h; Potency, µM (titrated, usually from 102 µM), without a hit: top-dose activity, negative = inhibition, actives largely listed as inhibitors; 350,000 compounds, 8.8% hits; note: potency is the fitted concentration of half-maximal effect; % is set by controls: 0 for no effect and ±100 for the full control effect; nearly all actives have a fitted effect of over 75% in size
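Enzyme 20 nM + cpd, 15 min RT; add b-H3K9 pep 500 nM / SAM 20 uM; 2 h RT; anti-H3K9me1 Ab 0.5 ug/mL + SA donor / anti-rabbit acceptor beads 20 ug/mL each, 10 min; AlphaScreen read.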
L3MBTL1 inh: blocks human L3MBTL1; AlphaScreen L3MBTL1–H3K9me1 peptide binding; Potency, µM (top dose mostly 57.1 µM), for the others: top-dose activity, negative = inhibition, most hits filed as inhibitors; 230,000 compounds, 0.66% hits; AID 485360; note: potency is the fitted concentration of half-maximal effect; % is set by controls: 0 for no effect and ±100 for the full control effect; nearly all actives have a fitted effect of over 60% in size
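L3MBTL1 (50 nM) pre-complexed 30 min with biotinylated H3(1-15)K9me1 peptide (75 nM), then compounds added for 30 min at room temperature; AlphaScreen streptavidin donor/nickel chelate acceptor beads (10 ug/mL final) read after 30 min dark incubation.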
An asterisk follows results filed as active; ? = inconclusive; · = no result given; [ ] = remark or other dose. An excerpt weighted towards active compounds, which were near 11% of everything screened. Unless noted, calls come from the whole dose curve; as a rule, active = well fitted inhibition curve with a large enough effect; inconclusive = small, poorly fitted or top-dose-only effect; inactive = no such curve, though single readings can be large or run the other way.

SMILES	JMJD2A Tudor inh	PI5P4Ka inh	HP1b chromo inh	BAZ2B block	G9a inh	L3MBTL1 inh
COC(=O)CCNC(=O)Cc1ccc(S(=O)(=O)N2CCCCC2)s1	-26%	?	-3%	-2%	50µM*	-6%
COc1ccccc1NS(=O)(=O)c1cc(NC(=O)COc2ccccc2F)ccc1N1CCOCC1	-19%	-22	18µM*	·	·	-8%
Cc1c(Cl)cnc(NC(=O)COC(=O)c2nn(C)c(=O)c3ccccc23)c1Cl	-24%	-25	14%	?	45µM*	-4%
CN(c1ccc(O)cc1)c1nc(-c2cccs2)cs1	?	12	?	-23%	-9%	-12%
COc1ccc(Cl)cc1NC(=O)CSc1nc(=O)n(Cc2ccco2)c2c1CCC2	-13%	·	32%	-9%	-8%[59 µM]	·
CCCCN(C)CCCNC(=O)c1ccc(N2CCCC2=O)cc1	15%	5	30%	-2%	31%[0.501 µM]	-1%
COc1ccc(C(=O)c2coc3c2C(=O)C(=O)c2ccccc2-3)cc1	?	-15	?	25µM*	·	-19%
C=CCN(CC=C)S(=O)(=O)c1ccc(C(=O)Nc2nnc(COC)o2)cc1	-28%	2	52%	?	23%[12.7 µM]	18%
O=C(CNC(=O)c1ccco1)OCc1cccc(Cl)c1	-3%[57.1 µM]	-2	48%	0%	50µM*	2%
CN1CCN(C2=Nc3c(Cl)cc(Cl)c4cccc2c34)CC1	50µM*	4	?	28µM*	?	·
COc1cc(/C=C2\C(=N)N3N=C(N4CCOCC4)SC3=NC2=O)ccc1OC(=O)c1ccccc1	?	-26	-15%	50µM*	20µM*	-1%
COCCN1Cc2cccc(C(=O)Nc3ccc(C(=O)OC)cc3)c2C1=O	-10%	·	18%	·	-4%[59 µM]	·
Cc1ccc(C(=O)NC(=S)NNC(=O)c2ccc([N+](=O)[O-])cc2)cc1	-28%	-3	3%	0%	24%[0.501 µM]	4%[2.29 µM]
CCOC(=O)c1noc2ncnc(N3CCC(C)CC3)c12	-8%	·	48%	3%	4%[59 µM]	·
Cc1ccc(N=Nc2ccc(O)c(P(=O)(c3ccccc3)c3ccccc3)c2)cc1	11µM*	-5	-19%	?	?	-10%
CSCC[C@H](NC(=O)N1CCn2c1nc1ccccc12)C(=O)NCc1ccco1	45µM*	-2	?	?	79µM*	·
CSc1cccc(NC(=O)CN(C)S(=O)(=O)c2ccc3c(c2)n(C)c(=O)c(=O)n3C)c1	-15%	·	34%	-19%	1µM*	·
O=C(O)c1ccccc1Nc1ccccc1C(=O)O	?	·	-6%	-9%	79µM*	8%
O=C1c2cccc3c([N+](=O)[O-])ccc(c23)C(=O)N1c1ccc(Cl)cn1	?	·	?	45µM*	?	-11%
COc1ccccc1NC(=O)COC(=O)c1ccc2c(c1)OCCO2	-15%	10	17%	-3%	0%[12.7 µM]	2%
CCNc1nc(NCC)n2c(SCc3nc4ccccc4c(=O)[nH]3)nnc2n1	-7%	3	25%	-4%	2%[12.7 µM]	8%
CN1CC2(Cc3c1ccc1ccccc31)C(=O)OC(C)(C)OC2=O	15%[57.1 µM]	4	41%	3%	?	1%
CCOc1ccc(CNC(=O)C2CCN(S(=O)(=O)c3ccc4c(ccn4C)c3)CC2)cc1	-16%	·	18%[57 µM]	-4%	-3%[59 µM]	·
COc1ccc(S(=O)(=O)N2CCN(Cc3ccccc3)CC2)cc1OC	-15%	4	18%	-4%	·	2%
CC1CCc2noc(NC(=O)c3ccccc3[N+](=O)[O-])c2C1 (centres undefined)	?	·	-14%	?	16µM*	·
O=C(CCN1CCN(c2ccc(Cl)cc2)CC1)Nc1nccs1	-9%	1	26%	0%	-37%[59 µM]	·
NC(=O)C[C@@H]1N[C@]2(C(=O)Nc3ccccc32)[C@@H]2C(=O)N(c3cc(C(F)(F)F)ccc3Cl)C(=O)[C@H]12	-19%	·	33%	-2%	50µM*	1%
